Most compounds without a hit are left out; they make up all but 3.1% or so of the library.
Mcl1 Noxa PPI: Mcl-1/Noxa interaction inhibition | Q07820 | TR-FRET Mcl-1/Noxa peptide binding, 2 h | inhibition, % at 21.7 µM | 220,000 tested, 1.5% active | AID 1022;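 active = compounds that cut the protein-peptide binding signal by more than 50% relative to plate controls in a single-dose test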;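 note: His-tagged Mcl-1 with rhodamine Noxa BH3 peptide and terbium anti-His antibody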
p47phox inh: p47phox (human) inhibition; P14598; p47phox/p22phox peptide binding, fluorescence polarization, 2 h; inhibition, % at 24.7 µM; 220,000 tested, 0.53% active; AID 1274;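 active = inhibition above about 30%, limit read from the data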
Target sequence (P14598 whole entry, looked up): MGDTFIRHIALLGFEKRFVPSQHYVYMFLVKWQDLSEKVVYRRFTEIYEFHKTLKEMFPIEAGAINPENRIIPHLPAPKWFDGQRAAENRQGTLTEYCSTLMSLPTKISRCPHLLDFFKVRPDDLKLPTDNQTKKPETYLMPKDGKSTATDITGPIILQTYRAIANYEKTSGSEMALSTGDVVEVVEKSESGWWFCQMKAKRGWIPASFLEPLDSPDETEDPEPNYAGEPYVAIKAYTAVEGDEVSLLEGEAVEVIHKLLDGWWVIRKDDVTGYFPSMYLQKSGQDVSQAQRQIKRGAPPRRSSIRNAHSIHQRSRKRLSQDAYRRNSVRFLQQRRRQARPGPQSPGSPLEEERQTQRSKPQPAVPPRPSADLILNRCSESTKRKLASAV
Mcl-1 Bim block: inhibitors of Bim-Mcl-1 interaction, human; AID 1009; Q07820; Bead-based flow cytometry, Bim peptide-Mcl-1 binding; inhibition, % at 10 µM; 190,000 tested, 0.1% active; in the data active = inhibition above about 40%
14-3-3 Bad PPI: disrupts binding of bovine 14-3-3 zeta to phospho-Bad peptide. AID 781. P63103. 220,000 tested, 0.71% active. inhibition, % at 21.7 µM. TR-FRET 14-3-3zeta/Dy647-pBad peptide displacement, 1 h;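 active = inhibition above about 70%, limit read from the data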
Target sequence (P63103 whole entry, looked up): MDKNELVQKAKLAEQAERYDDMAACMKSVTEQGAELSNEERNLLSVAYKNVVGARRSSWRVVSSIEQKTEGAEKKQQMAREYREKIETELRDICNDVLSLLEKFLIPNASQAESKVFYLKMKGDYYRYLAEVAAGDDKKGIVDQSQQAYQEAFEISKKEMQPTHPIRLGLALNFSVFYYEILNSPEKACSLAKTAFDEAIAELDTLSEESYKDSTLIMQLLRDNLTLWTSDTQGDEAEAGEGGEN
Mcl1 Bid PPI: Mcl-1/Bid interaction inhibition | Q07820 | TR-FRET Mcl-1/Bid-Dy647 peptide binding, 1536-well | inhibition, % at 21.7 µM | 220,000 tested, 0.97% active;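 active = compounds that cut the binding signal by more than half at the single screening dose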;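 note: His-tagged Mcl-1 with europium anti-His antibody binding Bid BH3 peptide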
Large screens that a line does not name were inactive.

COC(=O)c1ccc(C)c(NC(=O)CCNC(=O)c2ccc([N+](=O)[O-])cc2)c1	Mcl-1 Bim block 46.0
O=C1CCCC(O)=C1Sc1ccccc1C(=O)O	none
[O-][n+]1c2c(nn1-c1ccccc1)/C(=N/O)CCC2	none
CCCCN(Cc1cc2ccccc2[nH]c1=O)S(C)(=O)=O	Mcl1 Bid PPI 98.0
Cc1cccc(C)c1NC(=O)COC(=O)c1cccnc1	Mcl1 Noxa PPI 56
CCOC(=O)c1c2n(c3ccc(OC(C)=O)cc13)CCC2	p47phox inh 38
COc1ccc(S(=O)(=O)Nc2ccc(NC(C)=O)cc2)cc1OC	none
CC1=NN(C(N)=S)C(=O)C1N=Nc1cccc(C)c1 (stereo not drawn)	none (no result: Mcl-1 Bim block)
O=C(CSc1nc2nn(-c3ccccc3)c(=O)c-2c2n1CCCCC2)NCCc1ccccc1	Mcl1 Noxa PPI 55.3
Cc1cc(=O)[nH]c2c(N=Nc3ccc(O)cc3)c(N)nn12	Mcl1 Noxa PPI 56.9
CC(C)CNC(=S)Nc1ccc(Oc2ccccc2)cc1	none
O=C(O)c1cc(O)c2c(c1)C(=O)c1cccc(O)c1C2=O	Mcl1 Noxa PPI 61, 14-3-3 Bad PPI 74
COc1cc(SC)ccc1C(=O)N1CCN(c2ccc(O)cc2)CC1	none
COc1ccc(C2CC(=O)c3cnc(Nc4cc(C)cc(C)c4)nc3C2)cc1 (stereo not drawn)	14-3-3 Bad PPI 76
O=C(O)c1cc(-c2ccc(/C=C3\NC(=O)N(c4ccc(Cl)cc4)C3=O)o2)ccc1Cl	none
Cc1cc(C)c(C)c(S(=O)(=O)N2CCN(CC(=O)NC(=O)NCc3ccccc3)CC2)c1C	Mcl-1 Bim block 61
COc1cccc(NC(=O)CSc2nc(N)cc(N)n2)c1	none
O=C(Nc1c(-c2cccs2)nc2ccccn12)c1ccccc1F	none
Cc1c(N2C(=O)CSC2c2ccc(F)cc2)c(=O)n(-c2ccccc2)n1C (stereo not drawn)	none (no result: Mcl-1 Bim block)
O=C(/C=C/c1ccc(Br)cc1)N1CCN(c2cccc(C(F)(F)F)c2)CC1	Mcl1 Bid PPI 61
NC12CC3CC(C1)CC(CO)(C3)O2	none
O=C(c1c(F)c(F)c(F)c(F)c1F)N1CCN(c2cccc(C(F)(F)F)c2)CC1	none
Cc1cc(C)c2c(=O)n(CC(=O)N3CCC(Cc4ccccc4)CC3)sc2n1	Mcl1 Noxa PPI 59
Cc1cc(C)n2nc3ccccc3c2n1	none
Cc1ccc(Oc2ccc(OCC(=O)NC(CC(C)C)C(=O)O)cc2)cc1 (stereo not drawn)	none
COc1ccc(C(=O)NC(=S)NCc2ccco2)cc1	none (no result: Mcl-1 Bim block)
N#C/C(=C/c1ccccc1)c1nn(CCO)c(N)c1C#N	none
COc1ccc(/C=N/NC(=O)CN2CCSCC2)c(OC)c1	Mcl1 Noxa PPI 60
O=C(O)CSc1nc2ccccc2n1C1CCCCC1	14-3-3 Bad PPI 84
O=C(CN1C(=O)NC(c2ccccc2)(c2ccccc2)C1=O)Nc1ccc2[nH]c(=O)[nH]c2c1	Mcl1 Noxa PPI 64 (no result: Mcl-1 Bim block)
O=C(Nc1ccc(Br)cc1Cl)c1cnccn1	none
O=C(N/N=C/c1cccc([N+](=O)[O-])c1)c1cc(-c2ccc3c4c(cccc24)CC3)n[nH]1	Mcl1 Bid PPI 60
Cc1cccc(N2CCN(C(=O)Cn3sc4nc(C)cc(C)c4c3=O)CC2C)c1 (stereo not drawn)	Mcl1 Noxa PPI 59
O=C(O)CCCCCN1C(=O)/C(=C\c2cn(-c3ccccc3)nc2-c2cccs2)SC1=S	Mcl1 Noxa PPI 99, Mcl1 Bid PPI 89 (no result: Mcl-1 Bim block)
O=C(NC(=S)Nc1cc(-c2nc3ccccc3[nH]2)ccc1Cl)c1ccc2c(c1)OCO2	Mcl1 Bid PPI 59
Oc1ccc(/C=N\Nc2cc(N3CCOCC3)nc(N3CCOCC3)n2)c(O)c1	none
CCN1CCN(c2cc(C)c3cc(NC(=O)c4ccc(Br)o4)ccc3n2)CC1	none
CN(C)S(=O)(=O)c1cccc(C(=O)N=C2N=C3C=CC(Cl)=CN3Cc3ccccc32)c1	none (no result: Mcl-1 Bim block)
COc1cc(OC)cc(C2=NCCN2)c1	none
O=C(NCc1ccccc1)c1ccc2c(=O)[nH]c3c(C(=O)NCC4CCCO4)sc(=S)n3c2c1 (stereo not drawn)	Mcl1 Noxa PPI 64
CCOc1ncccc1C(=O)OCC(=O)Nc1c(C)cccc1C	none
CN(C)CCC1Sc2ccccc2Oc2ccccc21 (stereo not drawn)	Mcl1 Bid PPI 58
O=C(N/N=C/c1ccco1)c1ccc(N2CCCC2=O)cc1	Mcl1 Bid PPI 93.4
Cc1ccc(C(=O)NC(=S)Nc2ccc(NC(=O)c3cccs3)cc2)cc1[N+](=O)[O-]	Mcl1 Bid PPI 52
Cc1nc2ccccc2c(=O)n1NC(=O)Cc1ccc([N+](=O)[O-])cc1	none
NNC(=O)C(Cc1c[nH]c2ccccc12)NC(=O)c1ccccc1 (stereo not drawn)	none (no result: Mcl-1 Bim block)
CC(C)(C)NC(=O)C(c1ccc(O)cc1)N(C(=O)Cn1nnc(-c2ccc(F)cc2)n1)c1ccccc1F (stereo not drawn)	none
CN(C)c1ccc(/C=C2/C=C(c3ccc4c(c3)CCCC4)OC2=O)cc1	p47phox inh 45 (no result: Mcl-1 Bim block)
CC1=C(C(=O)OC(C)C)C(c2ccccc2Cl)CC(=O)N1 (stereo not drawn)	14-3-3 Bad PPI 80.0
COc1ccc(C(=O)n2nnc3ccccc32)cc1OC	none
CC(/C=N/NC(=O)c1cc(-c2cccn2C)n[nH]1)=C\c1ccccc1	14-3-3 Bad PPI 95 (no result: Mcl-1 Bim block)
CN(C)c1ccc(CNCCC2(O)CCOC(C)(C)C2)cc1 (stereo not drawn)	14-3-3 Bad PPI 75
O=C(Nc1nc2ccccc2[nH]1)c1ccc(Cl)c([N+](=O)[O-])c1	Mcl1 Noxa PPI 81.9
CCOc1cc(S(=O)(=O)Nc2ccc(CC)cc2)ccc1Cl	none
COc1ccc(-c2nnc(SCC(=O)c3cc(C)n(Cc4cccs4)c3C)o2)cc1	14-3-3 Bad PPI 75
NS(=O)(=O)c1ccc(N=Nc2ccc(=O)[nH]c2O)cc1	Mcl1 Noxa PPI 63, 14-3-3 Bad PPI 73 (no result: Mcl-1 Bim block)
O=C1C2CC=C(Cl)CC2C(=O)N1CCC[n+]1cccc2ccccc21 (stereo not drawn)	none
O=C(NC1CCCc2ccccc21)C12CC3CC(CC(O)(C3)C1)C2 (stereo not drawn)	none
CCOc1cc(/C=N/Nc2ccc(C(=O)O)cc2)ccc1OC(=O)c1ccccc1C	Mcl1 Noxa PPI 56 (no result: Mcl-1 Bim block)
O=C(/C=C/c1cccc(Br)c1)N1CCN(c2cccc(C(F)(F)F)c2)CC1	none
CCn1c(SCCN2CCCCC2)nnc1-c1ccc(S(=O)(=O)N2CCOCC2)cc1	14-3-3 Bad PPI 75
CCc1cc(N2CCOCC2)cc2c1[nH]c1ccccc12	Mcl1 Noxa PPI 70
O=C(Nc1nc2ccccc2s1)c1ccccc1	none
O=C(Nc1cccc([N+](=O)[O-])c1)c1cccc(C(=O)Nc2cccc([N+](=O)[O-])c2)c1	Mcl1 Noxa PPI 62, p47phox inh 41, Mcl1 Bid PPI 53 (no result: Mcl-1 Bim block)
Cc1oc(-c2cccc(Br)c2)[n+]([O-])c1C	none
C=C1C(=O)[C@@]23[C@H](O)C[C@@H]4C(C)(C)CC[C@H](O)[C@]4(C)[C@@H]2C[C@H](O)[C@@H]1[C@H]3O	Mcl1 Bid PPI 79.9

Source: PubChem BioAssay (several laboratories)
